Each structure is given as a SMILES string. Results filed as inconclusive are left out. Where a call stands in place of a potency, no number is given. The source made the active and inactive calls. Calls come from the whole dose curve.

Chain of Acetylcholinesterase (Homo sapiens) (P22303 whole entry, looked up): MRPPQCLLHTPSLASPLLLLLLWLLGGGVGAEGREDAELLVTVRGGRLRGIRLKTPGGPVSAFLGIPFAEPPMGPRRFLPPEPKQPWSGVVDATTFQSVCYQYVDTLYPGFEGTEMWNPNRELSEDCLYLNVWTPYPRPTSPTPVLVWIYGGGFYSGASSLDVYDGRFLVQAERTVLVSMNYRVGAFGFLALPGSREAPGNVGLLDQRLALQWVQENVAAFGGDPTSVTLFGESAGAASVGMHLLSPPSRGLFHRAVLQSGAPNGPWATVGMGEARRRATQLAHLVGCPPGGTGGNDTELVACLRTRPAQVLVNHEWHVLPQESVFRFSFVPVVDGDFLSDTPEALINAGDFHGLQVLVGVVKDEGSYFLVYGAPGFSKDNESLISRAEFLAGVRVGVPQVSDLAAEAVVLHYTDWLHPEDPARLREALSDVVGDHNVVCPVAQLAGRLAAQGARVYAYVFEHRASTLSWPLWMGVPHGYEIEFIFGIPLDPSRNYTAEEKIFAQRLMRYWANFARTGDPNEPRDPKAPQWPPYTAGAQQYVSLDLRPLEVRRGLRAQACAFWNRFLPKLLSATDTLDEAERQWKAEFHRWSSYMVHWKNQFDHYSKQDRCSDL

In the assay the target is Acetylcholinesterase (Homo sapiens) (UniProt P22303). The assay is described as follows: Acetylcholinesterase (AChE) small molecule antagonists: colormetric cell-based qHTS assay (AID 1347395). Note: nearly all actives have a fitted effect of over 30% in size. To be noted: SH-SY5Y cells AChE activity, colorimetric (Ellman); series mostly up to 115 µM. The procedure, abridged:
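Quantitative HTS in attached SH-SY5Y cells: 30 min compound exposure, then 90 min with acetylthiocholine and DTNB at 37 C; colour from thiocholine reports AChE activity.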
Turning to `CCCOC(OCCC)OCCC`, the Potency result was “inactive”.
In the case of `CCCC(=O)O[C@]1(C(=O)CCl)[C@@H](C)C[C@H]2[C@@H]3CCC4=CC(=O)C=C[C@]4(C)[C@@]3(F)C(=O)C[C@@]21C`, the Potency entry is “inactive”.
As for `Cc1cc(CC(=O)O)c(C)n1-c1ccc(Cl)cc1`, the entry is “inactive”.
As for `CNC(=S)NC`, the Potency result is “inactive”.
In the case of `C=CC(=O)OCC1CCCO1` (stereo not given), the Potency entry is “inactive”.
`CN1CCCN=C1COC(=O)C(O)(c1ccccc1)C1CCCCC1` (stereo not given): the Potency entry was “inactive”.
The same measure for `Cc1ccc(O)cn1`: “inactive”; for `O=c1[nH]sc2ccccc12`: “inactive”.
As for `CCCO`, the entry is “inactive”; as for `CC(C)CCCC(C)(C)O`, “inactive”.
As for `CCCCCCOC(=O)NC(=N)c1ccc(NCc2nc3cc(C(=O)N(CCC(=O)OCC)c4ccccn4)ccc3n2C)cc1`, the entry is “inactive”; as for `C=CCCC(=O)O`, “inactive”; as for `CC(C)(C)C(=O)OCOC(=O)C1N2C(=O)CC2S(=O)(=O)C1(C)C` (stereo not given), “inactive”.
In the case of `CC1=NN(c2cccc(S(=O)(=O)O)c2)C(=O)C1`, the Potency result is “inactive”.
The same measure for `Cc1cc(C)cc([N+](=O)[O-])c1`: “inactive”.

Source of the values: PubChem BioAssay (Tox21).
